Out of some 1,400 compounds screened, about 560 (40%) were called active. The set was probably picked from earlier hits. The list shows a part of the results. Unmarked numbers belong to inactive results.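 Rule for the calls: active = mean inhibition over duplicate tests at 10 µM above 50%; inactive = the rest.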
Assay: ASC/caspase-1 reporter retest in S. cerevisiae at one dose, specificity check for NALP1 project (AID 488857)
Conditions: S. cerevisiae ASC/Caspase-1, beta-galactosidase luminescence, 24 h; at 10 µM; active compounds read high

Structure (SMILES) | inhibition
CCCCN(Cc1ccccc1)C1CCN(CCc2ccccc2)CC1 | 52.6% (active)
COc1cc2c(cc1OC)CN(c1ccc([N+](=O)[O-])c(C(F)(F)F)c1)CC2 | 69% (active)
COCCNCCOc1ccc(C(C)(C)c2ccccc2)cc1 | 52.3% (active)
Cc1cc2ccccn2c1C(C[N+](=O)[O-])c1c(F)cccc1Cl (centres undefined) | 52.8% (active)
CC1(C)C[C@H]2C=C(C=O)[C@]3(C=O)C[C@]3(C)[C@H]2C1 | 81.3% (active)
C[C@H]1C[C@@H](C)C(=O)[C@@H]([C@H](O)CC2CC(=O)NC(=O)C2)C1 | 98.8% (active)
CC(C)CCn1c(=O)c(C(=O)NCc2ccco2)c(O)c2ccccc21 | 44.8%
CNC(=O)Oc1ccc2ncccc2c1 | 42.4%
CC(Cc1ccccc1)NC(=O)/C=C/c1ccc(Cl)cc1 (centres undefined) | 71.7% (active)
CN1CCN(c2ccc(N)c(N3CCN(C)CC3)c2)CC1 | 31.1%
Clc1ccc2nc3c(c(-c4ccccc4)c2c1)CNCC3 | 57% (active)
Nc1cc(Cl)c2nonc2c1[N+](=O)[O-] | 57.1% (active)
CC(Cc1ccccc1Sc1ccccc1)N(C)C (centres undefined) | 42.8%
O=C(c1cc2c(s1)-c1ccccc1OC2)N1CCC2(CC1)OCCO2 | 53.8% (active)
Cc1ccc(-c2nc(N3CCOCC3)s[n+]2-c2ccccc2)cc1 | 61.9% (active)
Cc1ccc(/C=C2\C(=O)NC(=O)N(CC3CCCO3)C2=O)s1 (centres undefined) | 46.5%
CN1C2CCC1/C(=C/c1ccccn1)C(=O)/C2=C\c1ccccn1 | 96.9% (active)
Cc1ccc(Cn2cc(C=O)c(-c3ccc(C)cc3)n2)cc1 | 67.5% (active)
Nc1c2c(nc3sc4c(c13)CCCCC4)CCCC2 | 91.1% (active)
Nc1c2c(nc3sc4c(c13)CCCC4)CCCCC2 | 58.4% (active)

Structure (SMILES) | inhibition
CN1/C(=C\C=C\C2=[N+](C)c3ccc4ccccc4c3C2(C)C)C(C)(C)c2ccccc21 | 99.7% (active)
CCOCCN1CCN(c2nnc3n2-c2ccc(Cl)cc2C(c2ccccc2Cl)=NC3)CC1 | 30.9%
N#CCCn1cc(C(=O)NCc2ccccc2)c(-c2ccccc2)n1 | 39.2%
O=C(c1ccccc1)C(CN1CCCC1)c1ccccc1 (centres undefined) | 25.8%
c1ccc2sc(NC3=NCCN3)nc2c1 | 100% (active)
Cc1cccc(N2C(=O)NC(=O)/C(=C/c3ccc([N+](=O)[O-])o3)C2=O)c1 | 45%
Cc1ccc(S(=O)(=O)NC(CC(=O)N2CCC3(CC2)OCCO3)c2ccco2)cc1 (centres undefined) | 31.6%
CCOc1cc(CNCCc2c[nH]c3ccccc23)cc(Cl)c1OCC | 43.5%
O=C1/C(=C/c2cccc([N+](=O)[O-])c2)N2CCC1CC2 | 51.1% (active)
CC1CCCC(C)N1/N=C/c1c[nH]c2ccc(Br)cc12 (centres undefined) | 45.3%
Fc1ccc(C(OCCN2CCCC2)c2ccc(Br)cc2)cc1 (centres undefined) | 53.5% (active)
CSc1ncc(Cl)c(C(=O)O)n1 (tested in a mixture with another compound) | 35.1%
CN[C@H]1C[C@H]2O[C@@](C)([C@H]1OC)n1c3ccccc3c3c4c(c5c6ccccc6n2c5c31)C(=O)NC4 | 99.2% (active)
O=C1/C(=C/c2cc3c(cc2Cl)OCO3)N2CCC1CC2 | 55% (active)
Nc1ccc(C2(c3ccc(N)cc3)CN3CCC2CC3)cc1 | 35%
CCCCCn1c(=O)c(C(=O)Nc2nc3ccccc3[nH]2)c(O)c2ccccc21 | 36.8%
CC(C)NS(=O)(=O)c1ccc(OCC(=O)N2CCN(C)CC2)cc1 | 17.6%
COc1cc(/C=C(/C)[N+](=O)[O-])ccc1OCc1ccccc1Cl | 80.2% (active)
Cc1ccc(C)c(NC(=S)NCCc2cnc[nH]2)c1 | 42.5%

Source: PubChem BioAssay AID488857 (Sanford-Burnham Center for Chemical Genomics, 2010)
